The supplement of paper PMC3334620
In all, about 33,000 sequences were measured (“E-score (-0.5 to 0.5)”: median about -0.011, highest 2% from about 0.28 on). The list comes from a sample in which the highest values are over-represented; it also holds similar and randomly drawn sequences.

What follows are sequences tested against T1, Gcr1 (UniProt P07261) (assay: PBM E-score (8-mer binding enrichment) (E-score (-0.5 to 0.5)); higher = stronger / more preferred TF binding). Conditions: protein concentration: 100 nM; construct: GST-full length.
T1 sequence: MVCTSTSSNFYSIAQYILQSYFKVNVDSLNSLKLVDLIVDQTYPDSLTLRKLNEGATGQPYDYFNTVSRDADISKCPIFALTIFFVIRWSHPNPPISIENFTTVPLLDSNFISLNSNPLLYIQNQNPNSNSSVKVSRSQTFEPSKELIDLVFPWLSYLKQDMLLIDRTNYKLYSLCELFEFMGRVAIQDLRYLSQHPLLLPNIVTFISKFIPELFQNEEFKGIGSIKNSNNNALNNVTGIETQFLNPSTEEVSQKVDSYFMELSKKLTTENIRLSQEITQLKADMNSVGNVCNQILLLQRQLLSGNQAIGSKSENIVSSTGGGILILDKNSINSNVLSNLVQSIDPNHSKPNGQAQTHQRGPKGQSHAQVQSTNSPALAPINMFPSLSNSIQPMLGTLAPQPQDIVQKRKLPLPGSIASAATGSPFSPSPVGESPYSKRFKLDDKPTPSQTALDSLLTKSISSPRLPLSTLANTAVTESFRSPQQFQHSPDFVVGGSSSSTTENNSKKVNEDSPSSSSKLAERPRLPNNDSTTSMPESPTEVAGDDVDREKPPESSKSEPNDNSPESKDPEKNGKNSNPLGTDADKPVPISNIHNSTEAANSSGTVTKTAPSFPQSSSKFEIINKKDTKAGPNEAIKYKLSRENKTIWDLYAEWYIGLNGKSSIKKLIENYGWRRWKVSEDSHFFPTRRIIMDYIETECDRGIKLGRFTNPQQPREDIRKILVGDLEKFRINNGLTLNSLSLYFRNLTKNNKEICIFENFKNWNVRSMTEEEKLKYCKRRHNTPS
Method in brief: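 Full-length yeast transcription factors or their DNA-binding domains, GST-tagged and expressed with PURExpress, were applied at about 100-200 nM to universal all-10-mer Agilent arrays. These arrays had been made double-stranded by primer extension on fresh or once-stripped slides. Detection used fluorescent anti-GST, normalisation used masliner, and E-scores for ungapped eight-base words pooled with reverse complements came from the Universal PBM Analysis Suite.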

Sequence | PBM E-score
AGTGGCTC | 0.218
ACCGGAAG | 0.303
AACGAAGC | 0.00062
GAGTTCCA | 0.123
CTCCACTA | 0.215
ACGGTTCC | 0.0629
CAATCGGG | 0.0633
CTCGGGGC | -0.101
CCAGAATA | 0.283
CCTCCCCG | 0.0903
ATTGGAAG | 0.363
AACGGGGA | -0.00775
ACACTAAG | -0.00776
AGAAGAAT | 0.119
CCCGTTAG | 0.0113
GGGGACCC | 0.291
CACTCTGG | 0.0408
CGGCGTCC | 0.412
CGGGCGTA | -0.097
GGCTTCAC | -0.14
ACGGGAAG | 0.112
CTAGACCC | -0.0797
GTATCGCA | -0.00444
AGATCCCC | 0.156
CGAGGGTC | -0.166

Sequence | PBM E-score
GCGGGGCC | 0.131
AGTCTGCA | -0.179
GCGGAAGC | 0.314
AAATGGGA | 0.194
TATCCCCA | 0.052
CGGAGTCA | -0.00995
TACAGATA | -0.0799
GACCAGAA | 0.131
TCATCCAA | -0.114
AGAGCATG | -0.0857
CTGGGCAC | 0.239
ACGAAGCG | 0.0293
CTGGAATC | 0.407
CGGAACGA | 0.0962
ATCAGGAG | 0.0606
GGCTGCCA | 0.418
CACGCCGC | 0.151
CAGACGCA | 0.175
CCTATAGA | 0.286
GGAATCTA | 0.357
TGCGTCCA | 0.0639
CATTCCTA | -0.0304
GCAGAGTA | -0.0213
AGGGAAGG | -0.218
ATGGGCTC | 0.102

Sequence | PBM E-score
ATTCATAA | -0.0219
AGTGGAGG | 0.082
TAATTGAA | 0.228
AGGTTCGG | -0.0598
AACTGCCT | -0.0496
CCCAGTCC | -0.0352
AAGGGAAC | 0.0126
CGCATCTA | 0.204
CGGAATAA | -0.168
ACACTGGT | 0.035
AAGAATAA | 0.0669
AGGCACCA | 0.136
GAATTCCC | 0.116
AATTCCAA | 0.308
TCGGGGCA | 0.161
AAGATGCG | 0.198
CCACCCAC | -0.0236
CGTAAGAA | -0.113
GCAGCCAC | 0.383
CGATTTAC | -0.039
GCACGCTA | -0.0819
ATATTTGA | 0.0958
CGACCCAC | -0.0741
ATAGTGGA | 0.376
ACAGGATG | 0.372

Sequence | PBM E-score
AACTGGAA | 0.342
GGAAGCGA | 0.175
CCTAGAGG | 0.0618
CGTGGAAC | -0.113
AGAAGTTA | 0.0491
AGGGATAT | -0.234
GCTTACCA | -0.193
AATTCCAC | 0.191
CTTCCGGC | 0.111
CGGCATCA | 0.223
ATTGCCGA | -0.127
TAATCCAA | 0.134
CCAGCCAA | -0.11
ATAGACGA | 0.248
CGGGACCC | 0.306
TGAAACCA | 0.106
CCATCTAA | 0.0606
ATGGGTGG | -0.0217
AGGATCCC | 0.379
ATAGAAGC | 0.315
CCACGCCG | -0.106
AACTGGCA | 0.0707
AATGCCAC | -0.0507
GCGGGCAA | -0.146
CTGTATCC | 0.207

Sequence | PBM E-score
GCGAATTA | -0.00089
GAAGCTAC | 0.323
CTCCGGGA | 0.00075
CCCACTAC | 0.187
AAGAAGGT | 0.122
CAACCCAG | 0.00319
TAAGTGGA | 0.287
TCCCGCAA | 0.0539
AACTGGAC | 0.198
ACTACAAC | 0.0309
CGGGAGCC | 0.337
CAGGGACC | 0.0209
CGAACACC | -0.135
GAAAGGAA | 0.0552
CGCGTTAA | -0.167
ATTGGATC | 0.193
ACGCATCC | 0.311
CAATCGAG | 0.00485
CGAAGCTA | 0.198
CGGATGCC | 0.404
GCCACTTA | 0.184
AAGCACCC | 0.283
AGCGTCCT | 0.426
AGATTCCA | 0.426
ACAGATAG | -0.00305

Sequence | PBM E-score
AAAAAAGT | 0.135
ACGGGGTA | 0.129
CAAGAAGC | 0.24
CTTCCAAG | -0.132
GAAGAGAA | 0.0371
ATGGCGCC | 0.343
CAAAGGAC | -0.127
AGCAAGTA | -0.149
GAGTCCCA | 0.313
GCAGAGAA | -0.0151
AGGAAGCG | 0.354
AGTGGACG | 0.315
ACGCCCGC | 0.105
CCTTCGTA | 0.00994
CAAAGGAA | 0.104
AACGCTCC | -0.276
CATAGGAA | 0.134
GCCACTAC | 0.305
AGGATCCT | 0.301
AAACCAAC | 0.0391
AGGCTCCC | 0.24
GAAGCTGA | 0.322
ACCACTCA | -0.067
AAGGCTGA | -0.141
CTGATGGC | -0.068

Sequence | PBM E-score
CCATCCGA | -0.0665
ACTGGACA | 0.0644
ATCCAATA | 0.303
GGACAACA | -0.253
GGTTAACC | -0.194
ACGGTGGG | 0.116
ACCTCCAT | -0.24
GTGTCCAA | 0.0511
AGAAGCTG | 0.348
GCTTCTCC | 0.27
TGAGTCCA | 0.146
ACTGGGAT | 0.0877
AGGTAGTC | 0.072
AGGGATTG | 0.0467
CACGCTGC | 0.236
GATTCCCC | 0.289
CGGATGTC | 0.0736
AGCCCCTA | -0.0303
AGGCGCTC | -0.0859
GCAGGGGA | -0.102
AGGGCATC | 0.129
CTGCTTCC | 0.177
CCATCCCA | -0.053
TCCCTACA | 0.00308
